Rows were chosen to be rich in hits. Some 6.9% of all compounds tested hit in one or more screens of this group.
Mdm2-MdmX inh: human Mdm2/MdmX binding inhibition. O15151+Q00987. SaOS-2 split-luciferase Mdm2/MdmX complementation, luminescence. inhibition, % at 8 µM. 330,000 tested, 3% active;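 active = inhibition of at least 50% at 8 µM in the primary screen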
Beta apoptosis: beta cell apoptosis inhibition. INS-1E cytokine-induced death, ATP luminescence, 48 h; percent of positive-control rescue, neutral wells zero. protection from apoptosis, % (test concentration not listed). 300,000 tested, 0.8% active. AID 435005;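 active = Every replicate reaches about 75%, or at least half do and their mean reaches it too, limit read from the data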;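 note: higher means more ATP so stronger rescue from cytokine killing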
MPTP inh: blocks calcium-induced mitochondrial swelling. AID 602449. inhibition, % at 10 µM. isolated mouse mitochondria, Ca2+ swelling absorbance, 30 min. 360,000 tested, 1.4% active;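 active = inhibition of 50% or more, scaled per plate between neutral and stimulator controls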
SKKanGAS inh: blocks kanamycin growth of S. pyogenes SKKanGAS strain. 300,000 tested, 1.3% active. inhibition, % at 7.5 µM. AID 1662. BacTiter-Glo, 6 h;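 active = mean replicate score, as percent of positive control median, at least 50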;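 note: strain carries kanamycin resistance gene driven by streptokinase promoter and grows in 40 µg/ml kanamycin; loss of luminescence reflects streptokinase promoter inhibition or plain growth inhibition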
CSC inhib: cancer stem cell inhibition | 300,000 tested, 1.1% active | cancer stem cell-like cells viability, luminescence | inhibition, % at 7.5 µM; in the data active = inhibition above about 75%; tested in HMLE shEcad cells
NR3A LBD binder: modulates the human NR3A ligand-binding domain; 340,000 tested, 2.5% active; Tm shift relative to glycine control, % at 25 µM; AID 1259313; NR3A LBD differential scanning fluorimetry, Tm shift; 0% = protein alone, 100% = glycine-bound protein;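 active = melting temperature shift of at least 10% of the positive control shift, at one fixed dose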
Each line names hits and unclear results; the compound was inactive in the other large screens.

CC(=O)N(C1=C(Cl)C(=O)c2ccccc2C1=O)C1CCCCC1	SKKanGAS inh 53
Fc1ccccc1COc1ccc(-c2nnn(Cc3ccccc3F)n2)cc1	CSC inhib 81
CC(=O)Nc1c(-c2ccccc2)nc2cc(C)ccn12	none
Oc1ccccc1/C=N/NC(=S)NCCc1ccccc1	SKKanGAS inh 96, NR3A LBD binder 28 (no result: Mdm2-MdmX inh)
Cc1cccc(N/N=C(\C#N)S(=O)(=O)C(C)(C)C)c1	none (no result: Mdm2-MdmX inh)
COc1ccccc1S(=O)(=O)CC(O)COc1ccc(F)cc1Cl (stereo not drawn)	none
CC(=O)NS(=O)(=O)c1ccc(NC(=O)c2cc3c(=O)n4ccccc4nc3s2)cc1	none
COc1ccc(-c2cc(=O)oc3cc(OCC(C)=O)ccc23)cc1	none
CCNC(=O)NC(=O)COC(=O)CCCSc1nc2ccccc2[nH]1	none
CSc1nc(C)cc(-c2cc(C(=O)Nc3ccccc3)on2)n1	none (no result: MPTP inh, NR3A LBD binder)
CCN(CC)S(=O)(=O)c1ccc(C(=O)NC(C)(C)C)cc1	none
Cc1ccc(-c2nc(NC(=O)c3ccc(S(=O)(=O)N(CCC#N)CCC#N)cc3)sc2-c2ccccc2)cc1	NR3A LBD binder 10
Cc1cccc(Cc2cnc(N3C(=N)SC(C)C3=O)s2)c1 (stereo not drawn)	SKKanGAS inh 93
CCC(=O)NC(c1ccco1)c1cc(Cl)c2cccnc2c1O (stereo not drawn)	none
COc1ccc(-c2sc3cc4c(cc3c2C#CC2(O)CCCCC2)OCO4)cc1	CSC inhib 112 (no result: SKKanGAS inh)
CCSc1ccccc1-c1nc(-c2ccncc2)no1	none (no result: Beta apoptosis)
CCOC(=O)C1CCCN(C(=O)c2ccc(F)c(Cl)c2)CC1 (stereo not drawn)	none (no result: Mdm2-MdmX inh, Beta apoptosis, SKKanGAS inh, CSC inhib, NR3A LBD binder)
CCNC(=S)Nc1cccc(NC(=O)c2ccccc2O)c1	NR3A LBD binder 11
Cn1ccnc1C(=O)c1cc(SCC(=O)N2CCOCC2)nc2ccccc12	none
Cc1cccc(C(C)C)c1NC(=O)COC(=O)c1cccc(S(=O)(=O)N2CCc3ccccc3C2)c1	NR3A LBD binder 22
Cc1cccc(C(=O)Nc2ccc(C(=O)Nc3ccc(O)cc3)cc2)c1	CSC inhib 95, NR3A LBD binder 38
COc1ccc(NS(=O)(=O)c2cc([N+](=O)[O-])ccc2NN=Cc2ccccc2OCC(=O)O)cc1	NR3A LBD binder 40 (no result: SKKanGAS inh)
COc1ccc(CN2C[C@H]3CCCN3c3cc(Br)ccc3S2(=O)=O)cc1	NR3A LBD binder 18 (no result: Beta apoptosis, SKKanGAS inh, CSC inhib)
Clc1cnc(N/N=C/c2ccncc2)c(Cl)c1	none
Cc1cccc(NC(=O)Cn2c(O)c(N=NC(=O)c3ccccc3O)c3ccccc32)c1	NR3A LBD binder 21
O=C(Nc1nc(-c2ccccc2)cs1)c1cccc([N+](=O)[O-])c1	NR3A LBD binder 24
COc1cc(/C=C2\SC(=O)N(c3ccc(O)cc3)C2=O)cc(OC)c1OC	none
N#CC1=C2SC=C(c3ccc(Br)cc3)N2CCCC1=O	CSC inhib 86
COc1ccc(Cl)cc1C(=O)NNC(=S)NC(=O)c1ccc(F)c(F)c1	SKKanGAS inh 98.9 (no result: Beta apoptosis, CSC inhib)
CSc1ccccc1NC(=O)COC(=O)CCc1ccccc1	NR3A LBD binder 14
Cc1ccc(C)c(NC(=O)c2ccccc2O)c1	none
CCCc1c(C(=O)N/N=C/c2ccc(OCc3ccccc3)c(OC)c2)nnn1-c1nonc1N	NR3A LBD binder 12
CC1CCCN(CCCNC(=O)c2ccc(N3CCCC3=O)cc2)C1 (stereo not drawn)	none
O=C(Cn1nc2ccccc2n1)N/N=C/c1cc([N+](=O)[O-])ccc1O	SKKanGAS inh 104
CC(=O)CC1=NC(C)(C)Cc2ccccc21	none
CCc1nc2ccc(C(=O)NCCc3ccccn3)cn2c1N(C)Cc1ccc(N(C)C)cc1	none (no result: Mdm2-MdmX inh, Beta apoptosis, SKKanGAS inh, CSC inhib, NR3A LBD binder)
Cc1ccc(S(=O)(=O)N2CCN(c3ncnc4scc(-c5ccccc5)c34)CC2)cc1	none (no result: SKKanGAS inh)
CCCCCn1c(N)c(-c2nc3ccccc3o2)c2c([N+](=O)[O-])nn(C)c(=O)c21	none (no result: Mdm2-MdmX inh)
CSc1nc2nccc(-c3ccc(-c4ccccc4)cc3)n2n1	SKKanGAS inh 72
Cc1ccc(NC(=O)CSc2nc(=O)n(CCCN(C)C)c3c2CCC3)c(C)c1	none
C=CCC[C@H](Cc1ccc(F)cc1)C(=O)OC[C@@H](Cc1c[nH]c2ccccc12)NC(=O)[C@@H](CC=C)CC(=O)N[C@@H](CO)Cc1ccccc1	NR3A LBD binder 16 (no result: SKKanGAS inh)
O=C(O)c1ccccc1NS(=O)(=O)c1ccc(NN=Cc2cccc(Cl)c2)c([N+](=O)[O-])c1	NR3A LBD binder 32 (no result: SKKanGAS inh)
Cc1ccc(C(=O)Nc2cccc3[nH]c(C(F)(F)F)nc23)cc1	Beta apoptosis 78
CCCCc1nc2cc(C(=O)N3CCN(c4nc(C)cnc4C)CC3)ccc2o1	none
COc1ccc(CNC(=O)CN2C(=O)c3ccc([N+](=O)[O-])cc3C2=O)cc1	none
Cc1cccc(Nc2nc(-c3ccc(F)c(C)c3)cs2)n1	SKKanGAS inh 72
O=C(Nc1cccc(-c2ccc(N3CCOCC3)nn2)c1)c1ccccc1Cl	SKKanGAS inh 50 (no result: CSC inhib)
Nn1c(SCC(=O)Nc2ccc3c(c2)OCO3)nnc1-c1ccc(Cl)cc1	NR3A LBD binder 18
NC(c1ccccc1)c1csc(Nc2cc(Oc3ccccc3)ncn2)n1 (stereo not drawn)	none (no result: Mdm2-MdmX inh, Beta apoptosis, SKKanGAS inh, CSC inhib, NR3A LBD binder)
O=C(NCCc1ccncc1)Nc1ccc(Cl)c(Cl)c1	NR3A LBD binder 18
COc1ccc(-c2noc(CCC(=O)N3CCN(c4cccc(Cl)c4)CC3)n2)cc1	none (no result: Beta apoptosis, SKKanGAS inh, CSC inhib)
CCC(C(=O)N1CCC(N2CCCCC2)CC1)n1nc(C)c2sc3ccccc3c2c1=O (stereo not drawn)	SKKanGAS inh 52.6
Cc1ccc(CNC(=O)c2cc(C)nn2-c2ccccc2)cc1	none
Cc1ccc(N(Cc2ccccc2)C(=O)c2ccc(Cl)c(S(=O)(=O)N3CCOCC3)c2)cc1	none
Fc1ccc(CSc2ncnc3scc(-c4ccccc4)c23)cc1	none
Nc1ccc(Nc2ccc([N+](=O)[O-])cc2[N+](=O)[O-])cc1	Beta apoptosis 102
COc1ccc(C(=O)Nc2ccccc2C(=O)N/N=C/c2ccccn2)cc1OC	Beta apoptosis 95

Bioassay records as filed in PubChem.
